rTrxR1 inhibitor – blocks rat thioredoxin reductase 1; O89049; recombinant rTrxR1, NADPH fluorescence consumption, selenite substrate; Potency, µM (titrated, usually from 114 µM), usual class: inhibitors; actives 1% (n = 390,000); further: nearly all actives have a fitted effect of over 65% in size
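Rat TrxR1 (90 nM in the dispensed reagent) was pre-reduced with 400 uM NADPH for 5 min at room temperature, then incubated with compound for 15 min. After 400 uM selenite was added, NADPH fluorescence (Ex 340/Em 450 nm) was followed for 8 min.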
TrxR1 substrate – rat thioredoxin reductase 1 substrate activity | O89049 | purified TrxR1 substrate turnover, NADPH consumption readout | Potency, µM (highest dose often 114 µM) | actives 0.01% (n = 390,000); further: nearly all actives have a fitted effect of over 50% in size
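Rat TrxR1, dispensed at 90 nM, was prereduced with 400 uM NADPH (final) for 5 min at ~22 deg C, then incubated with compound 15 min before 400 uM selenite. A first-read NADPH fluorescence drop versus no-compound background flagged substrates.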
mIDH1 inhibitor – inhibitors of human mutant IDH1 R132H; O75874; IDH1-R132H enzyme, NADPH consumption, diaphorase/resazurin fluorescence; Potency, µM (titrated, usually from 76.6 µM), hits mostly inhibitors; actives 0.093% (n = 390,000); AID 602179; further: nearly all actives have a fitted effect of over 65% in size
Target sequence (O75874 whole entry R132H, stated change not applied): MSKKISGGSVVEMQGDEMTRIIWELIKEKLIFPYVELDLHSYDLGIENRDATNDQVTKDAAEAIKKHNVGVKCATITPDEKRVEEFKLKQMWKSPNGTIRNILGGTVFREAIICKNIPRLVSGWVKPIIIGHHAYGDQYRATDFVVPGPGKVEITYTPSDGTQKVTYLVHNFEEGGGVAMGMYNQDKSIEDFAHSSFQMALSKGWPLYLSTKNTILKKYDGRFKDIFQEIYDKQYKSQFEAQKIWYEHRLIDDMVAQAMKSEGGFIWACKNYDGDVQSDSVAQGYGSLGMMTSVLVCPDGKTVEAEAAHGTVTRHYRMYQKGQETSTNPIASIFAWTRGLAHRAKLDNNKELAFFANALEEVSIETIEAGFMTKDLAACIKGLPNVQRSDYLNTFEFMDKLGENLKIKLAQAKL
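IDH1-R132H (0.5 ug/mL) preincubated 30 min with compound, then NADPH (0.016 mM) and alpha-KG (2 mM) added; 80 min at RT, pH 7.5. Remaining NADPH coupled via diaphorase/resazurin to fluorescence (540/590 nm); concentration-response curves normalized to no-enzyme control.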
12-LOX inh – ALOX12 (human) lipoxygenase inhibition | Potency, µM (top dose mostly 108 µM), actives largely listed as inhibitors | P18054 | purified 12hLO, xylenol orange hydroperoxide absorbance | actives 1.1% (n = 580,000) | AID 1671190
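Purified human 12hLO at 150 nM in 25 mM Hepes, 0.01% Triton X-100, pH 7.0, preincubated 15 min at room temperature with compound. Reaction started with 40 uM arachidonic acid, 30 min at room temperature. Hydroperoxide measured by Fe-xylenol orange, 573/405 nm absorbance ratio.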
GRP78 ERSR act – induces the endoplasmic reticulum stress response in human glioma cells. actives 0.02% (n = 420,000). AID 602332. Potency, µM, hits mostly activators. U87-MG GRP78 promoter luciferase reporter, 16 h; further: series mostly up to about 76 µM; nearly all actives have a fitted effect of over 35% in size
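ERSR induction read as luciferase luminescence (Bright-Glo, 10 min at room temperature) in stably transfected human U87-MG glioma cells exposed to compounds for 16 h, using GRP78 as sensor.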
Apoferritin bind – candidate novel general anesthetic via apoferritin binding. actives 0.074% (n = 350,000). apoferritin/1-aminoanthracene competitive binding, fluorescence. Potency, µM (highest dose often 77.5 µM), actives largely listed as inhibitors. AID 485281; further: nearly all actives have a fitted effect of over 20% in size
Target sequence (P02791 2-175 limits assumed): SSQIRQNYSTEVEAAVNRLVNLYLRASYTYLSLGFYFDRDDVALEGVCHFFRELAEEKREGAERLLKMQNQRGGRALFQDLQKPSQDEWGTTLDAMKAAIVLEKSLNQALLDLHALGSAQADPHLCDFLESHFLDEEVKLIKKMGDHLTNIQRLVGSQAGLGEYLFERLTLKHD
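Horse-spleen apoferritin (10 uM) in 50% saturated 1-aminoanthracene in PBS was incubated 10 min at room temperature with compound. Fluorescence (ex 380, em 535 nm) was normalized to free and bound 1-AMA, with concentration-response fitted by a four-parameter Hill equation.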
Numbers stand for hits; ! = a repeat was not active; [ ] = remark or other dose. Sampled rows, rich in hits. Any-hit rate of the full collection: about 1.7%. The call rests on the fitted dose curve; in most records, active means well fitted curve in the direction sought with a large enough effect; inconclusive means small, poorly fitted or top-dose-only effect, or another doubt; inactive means no such curve, though single readings can be large; an effect the other way counts as inactive or inconclusive.

Screening O=C(O)c1cc(-c2ccccn2)nc2ccc(Cl)cc12 returned 12-LOX inh inactive.
`O=c1c(O)c(-c2ccccc2O)oc2cc(O)cc(O)c12` gave 12-LOX inh inactive, GRP78 ERSR act inactive and Apoferritin bind inactive.
Cc1ccc(O)c(N=CC2=C(O)c3ccccc3C2=O)c1 was read as rTrxR1 inhibitor inactive, TrxR1 substrate inactive, mIDH1 inhibitor inactive, 12-LOX inh inactive, GRP78 ERSR act 31.6µM and Apoferritin bind inconclusive.
For NC(=S)N/N=C/c1ccc(-c2cc(Cl)ccc2Cl)o1 the results were rTrxR1 inhibitor inconclusive, TrxR1 substrate inactive, mIDH1 inhibitor inactive, 12-LOX inh 22µM, GRP78 ERSR act inactive and Apoferritin bind inactive.
For CCOC(=O)c1sc(NC(=O)c2cccc(S(=O)(=O)N3CCN(C)CC3)c2)cc1C the results were rTrxR1 inhibitor inactive, TrxR1 substrate inactive, mIDH1 inhibitor inactive, 12-LOX inh 44.7µM, GRP78 ERSR act inactive and Apoferritin bind inconclusive.
CSc1ccc(CN2CCC(C)(Oc3ccc(C(C)=O)cc3)C2)cc1 (centres undefined) was read as 12-LOX inh inconclusive and GRP78 ERSR act inactive.
`Cc1cc(C(=O)NC(=S)Nc2ccccc2N2CCOCC2)ccc1[N+](=O)[O-]` gave rTrxR1 inhibitor inactive, TrxR1 substrate inactive, mIDH1 inhibitor inactive, 12-LOX inh 28µM, GRP78 ERSR act inactive and Apoferritin bind inactive.
CCn1cc(-c2cc(C(=O)O)c3ccccc3n2)c(C)n1 was read as rTrxR1 inhibitor inconclusive, TrxR1 substrate inactive, mIDH1 inhibitor inactive, 12-LOX inh 12.6µM!, GRP78 ERSR act inactive and Apoferritin bind inactive.
O=[N+]([O-])c1ccccc1C(=Nc1ccccc1)c1c(O)cc(O)cc1O was read as mIDH1 inhibitor inactive, 12-LOX inh 45µM and GRP78 ERSR act inactive.
`O=S(=O)(Nc1nc2ccccc2nc1NC1CC1)c1ccccc1` gave 12-LOX inh inactive.
Screening COc1cc(C(=O)NC(=S)Nc2ccc(Cl)c(C(=O)O)c2)cc(OC)c1OC returned rTrxR1 inhibitor inactive, TrxR1 substrate inactive, mIDH1 inhibitor inactive, 12-LOX inh inconclusive, GRP78 ERSR act inactive and Apoferritin bind inactive.
COc1cccc2c1NC(C(=O)O)C1CC=CC21 (centres undefined) was read as rTrxR1 inhibitor 12.6µM, TrxR1 substrate inactive, mIDH1 inhibitor inactive, GRP78 ERSR act inactive and Apoferritin bind inactive.
Oc1cc(O)cc(/C=C/c2ccc(O)c(O)c2)c1 was read as rTrxR1 inhibitor inconclusive, TrxR1 substrate inactive, mIDH1 inhibitor inactive, 12-LOX inh 7.94µM!, GRP78 ERSR act inactive and Apoferritin bind inactive.
Screening CCOc1cc(C(=O)NC2(C(=O)OC)CCCCC2)ccc1OC returned 12-LOX inh inactive.
CC(C)c1ccc(C(=O)N2C[C@@H](CO)[C@H](N(C)C)C2)cc1 was read as 12-LOX inh inactive.
Screening CCOC(=O)CNC1CC(=O)N(c2ccc(Br)cc2)C1=O (centres undefined) returned rTrxR1 inhibitor 28.2µM, TrxR1 substrate inactive, mIDH1 inhibitor inactive, 12-LOX inh inactive, GRP78 ERSR act inactive and Apoferritin bind inactive.
CC1=C(O)C(=O)C(C2=C(O)C(=O)C(C)=C(O)C2=O)=C(O)C1=O was read as rTrxR1 inhibitor inactive, TrxR1 substrate inactive, mIDH1 inhibitor inactive, 12-LOX inh inconclusive and GRP78 ERSR act inactive.
Screening CN1CC(=O)N(C2CCNCC2)Cc2c(NCCc3cccc(F)c3)ncnc21 returned 12-LOX inh 18µM.
CC(C)CN(C)c1ccc(/C=C2\C=Cc3ccccc32)cc1 was read as rTrxR1 inhibitor 44.7µM, TrxR1 substrate inactive and GRP78 ERSR act inactive.
`CCOc1ccc(N2C(=O)CC(Sc3ccccc3C(=O)O)C2=O)c([N+](=O)[O-])c1` (centres undefined) gave rTrxR1 inhibitor 28µM, TrxR1 substrate inactive, mIDH1 inhibitor inactive, 12-LOX inh inconclusive, GRP78 ERSR act inactive and Apoferritin bind inactive.
`COCC(C)NC(=O)c1noc2c1CCc1cc(OC)ccc1-2` (centres undefined) gave rTrxR1 inhibitor 10µM, TrxR1 substrate inactive, mIDH1 inhibitor inactive, 12-LOX inh inactive, GRP78 ERSR act inactive and Apoferritin bind inactive.
Cc1cccnc1NC(=S)Nc1ccc(Br)cc1Cl was read as rTrxR1 inhibitor inconclusive, TrxR1 substrate inactive, mIDH1 inhibitor inactive, 12-LOX inh 11.2µM, GRP78 ERSR act inactive and Apoferritin bind inactive.
For O=C(c1ccn(COc2cccc(Cl)c2)n1)N1CCN(Cc2ccccc2F)CC1 the results were 12-LOX inh inactive.
Screening Cc1ccc(NC(=S)NCC23C=CC(O2)C2C(=O)N(c4ccc(C)cc4)C(=O)C23)cc1 (centres undefined) returned rTrxR1 inhibitor 10µM, TrxR1 substrate inactive, mIDH1 inhibitor inactive, 12-LOX inh inconclusive, GRP78 ERSR act inactive and Apoferritin bind inactive.
Cc1noc(C)c1-c1cc(N2CCNCC2)ncn1 was read as 12-LOX inh inconclusive and GRP78 ERSR act inactive.
`O=C(O)CCc1ccc(-c2ccc(Br)cc2)o1` gave rTrxR1 inhibitor 22.4µM, TrxR1 substrate inactive, mIDH1 inhibitor inactive, 12-LOX inh 44.7µM, GRP78 ERSR act inactive and Apoferritin bind inactive.
Screening COc1ccc(NC(=S)NCCc2c[nH]c3ccccc23)cc1 returned rTrxR1 inhibitor inactive, TrxR1 substrate inactive, mIDH1 inhibitor inactive, 12-LOX inh 50.1µM, GRP78 ERSR act inactive and Apoferritin bind inactive.
CCCc1nc2c(sc3nc4c(cc32)COC(C)(C)C4)c(=O)n1CCN(C)C was read as rTrxR1 inhibitor inactive, TrxR1 substrate inactive, mIDH1 inhibitor inactive, 12-LOX inh inactive, GRP78 ERSR act inactive and Apoferritin bind inactive.
Cc1ccc(S(=O)(=O)c2nc(Nc3ccccc3)sc2Cl)cc1 was read as rTrxR1 inhibitor inactive, TrxR1 substrate inactive, mIDH1 inhibitor inactive, 12-LOX inh inactive, GRP78 ERSR act inactive and Apoferritin bind inconclusive.
Screening CC1CCN(c2cc(N(C)CCO)c([N+](=O)[O-])c3nonc23)CC1 returned rTrxR1 inhibitor 45µM, TrxR1 substrate inactive, mIDH1 inhibitor inactive, 12-LOX inh inactive, GRP78 ERSR act inactive and Apoferritin bind inactive.
CC(N)(C(=O)O)c1ccc(P(=O)(O)O)cc1 (centres undefined) was read as 12-LOX inh inactive, GRP78 ERSR act inactive and Apoferritin bind inactive.
`CN=c1scc(-c2ccc([N+](=O)[O-])cc2)n1/N=C/c1ccco1` gave rTrxR1 inhibitor inactive, TrxR1 substrate inactive, mIDH1 inhibitor inactive, 12-LOX inh inconclusive, GRP78 ERSR act inactive and Apoferritin bind inactive.
`Cc1cc(C(=O)N2C[C@@H](COc3ccccc3)[C@H](C(N)=O)C2)ccn1` gave 12-LOX inh inactive.
Screening COC(=O)c1ccc(O)cc1 returned rTrxR1 inhibitor inactive, TrxR1 substrate inactive, mIDH1 inhibitor inactive, 12-LOX inh inactive, GRP78 ERSR act inactive and Apoferritin bind inactive.
`N#CC1=C(N)C(C#N)(C#N)C(c2ccc[nH]2)C2CCCC=C12` (centres undefined) gave rTrxR1 inhibitor 11µM, TrxR1 substrate inactive, mIDH1 inhibitor inactive, 12-LOX inh inactive, GRP78 ERSR act inactive and Apoferritin bind inactive.
Screening CC(=O)NC1=NN(C(C)=O)C2(S1)C(=O)N(Cc1ccccc1)c1c(C)cccc12 (centres undefined) returned 12-LOX inh inactive.

Assay outcomes: PubChem BioAssay, National Center for Advancing Translational Sciences (NCATS)
